This note sets out measurements from PubChem BioAssay (NCATS).

Assay [1] is described as follows: qHTS profiling for inhibitors of Plasmodium falciparum proliferation (AID 504749).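 As to activity, negative = inhibition: 0% = DMSO vehicle and full inhibition = artemisinin control.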 As to all read-outs here: nearly all actives have a fitted effect of over 60% in size. To be noted: P. falciparum in erythrocytes, SYBR Green DNA, 72 h; for activity, negative = inhibition: at 28.7 µM (top of the series). In a few lines: (§1)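 Infected RBCs, 0.3% parasitemia/2.5% Hct final; cpd 72 h, 37 C, 5% CO2; lysis buffer with saponin/triton/SYBR Green I, o/n RT dark; FI 485/535; norm. to artemisinin (0.29 uM) and DMSO.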

Another assay deals with 3D7. The description is as above. To be noted: P. falciparum in erythrocytes, SYBR Green DNA, 72 h; series mostly up to 28.7 µM. In a few lines:
as §1

In another assay the test system is 7G8. The description is as above. The settings on record: P. falciparum in erythrocytes, SYBR Green DNA, 72 h; series mostly up to 28.7 µM. In outline:
as §1

For a further assay, the system named is AA1029. The assay is described as above. The settings on record: P. falciparum in erythrocytes, SYBR Green DNA, 72 h; series mostly up to 28.7 µM. In outline: as §1
Another assay has as its system AS120. The assay is described as above. The settings on record: P. falciparum in erythrocytes, SYBR Green DNA, 72 h; series mostly up to 28.7 µM. In a few lines: as §1

Inconclusive results are not listed. Unmarked numbers belong to inactive results. Active and inactive are the calls of the source. Calls follow the shape of the dose curve; as a rule, active = well fitted inhibition curve with a large enough effect; inconclusive = small, poorly fitted or top-dose-only effect; inactive = flat fitted curve, though single readings scatter.
Potency is read from the fitted curve at half-maximal effect.

Turning to `CCOC(=O)C1=CC2(CC)CCCN3CCc4c(n1c1ccccc41)C32` (stereo unspecified), the Potency in assay [1] (parasite line A) was 11.2 µM (active); in assay [1] (parasite line B), 7.94 µM (active); with 3D7, 8.91 µM (active); in the assay with 7G8, 5.62 µM (active); with AA1029, 11.2 µM (active); in the assay with AS120, 11.2 µM (active).
`O=C(Nc1ccc(Br)cc1)c1cc(Br)c(Br)s1`: the Potency (in assay [1] (parasite line A); in the assay with 7G8) was 10 µM (active) in each case.
On to `COC(=O)[C@H]1[C@H]2C[C@@H]3c4[nH]c5ccccc5c4CCN3C[C@H]2C[C@@H](OC(=O)c2cc(OC)c(OC)c(OC)c2)[C@@H]1OC`, for which the Potency in assay [1] (parasite line A) was 0.355 µM (active); in assay [1] (parasite line B), 0.631 µM (active); in the assay on 3D7 it was 0.891 µM (active); with 7G8, 0.0501 µM (active); in the assay on AA1029 it was 0.282 µM (active); with AS120 it was 0.199 µM (active).
As to `CCCCCCCC/C=C\CCCCCCCC(=O)O`, in assay [1] (parasite line A), the activity, negative = inhibition was 12.9%. Moreover, the Potency result in the assay on 3D7, in the assay on 7G8, in the assay on AA1029 and with AS120 was “inactive” each time.
Take `CCOc1ccc2c(c1)C(C)=CC(C)(C)N2`: the activity, negative = inhibition in assay [1] (parasite line A) was -19.3%; in assay [1] (parasite line B), -4.99%. The Potency entry in the assay with 7G8, in the assay with AA1029 and with AS120 was “inactive” throughout.
With `CCOC(C)=O`, the activity, negative = inhibition in assay [1] (parasite line A) was 0.182%; in assay [1] (parasite line B), 7.53%. Also, the Potency entry in the assay on 3D7, in the assay with 7G8, in the assay with AA1029 and in the assay on AS120 was “inactive” each time.
In the case of `O=S(=O)(O)c1cc(O)c2c(N=Nc3ccc(Nc4ccccc4)c4c(S(=O)(=O)O)cccc34)cc(S(=O)(=O)O)cc2c1`, the Potency entry with 3D7 and in the assay on AA1029 was “inactive” each time.
As to `CC(C)=O`, in assay [1] (parasite line A), the activity, negative = inhibition was -12.1%. Further, the Potency entry in the assay on 3D7, in the assay on 7G8, with AA1029 and with AS120 was “inactive” throughout.
As to `CC(=O)Oc1c(C)cc(OCC(O)CNC(C)C)c(C)c1C` (stereo unspecified), the Potency entry in the assay with 3D7, in the assay on 7G8, in the assay with AA1029 and in the assay with AS120 was “inactive” in each case.
In the case of `O=C(Nc1cccc(C(F)(F)F)c1)c1cc(Br)cc(Br)c1O`, the results for the Potency (in assay [1] (parasite line B); in the assay with 7G8; in the assay on AS120) were 10 µM (active), 6.31 µM (active) and 12.6 µM (active), respectively.
For `COC(=O)[C@H]1[C@H]2CC3c4[nH]c5ccccc5c4CCN3C[C@@H]2CC[C@@H]1O` (stereo partly specified), the figures for the activity, negative = inhibition in assay [1] (parasite line A) and in assay [1] (parasite line B) were 14.5% and 13.8%, respectively. Moreover, the Potency entry in the assay on 7G8, with AA1029 and in the assay on AS120 was “inactive” in each case.
Turning to `CCCCC(=O)O[C@]1(C(=O)CO)[C@H](C)C[C@H]2[C@@H]3CCC4=CC(=O)C=C[C@]4(C)[C@@]3(F)[C@@H](O)C[C@@]21C`, in the assay with 7G8, the Potency is 8.91 µM (active). In addition, in the assay on AA1029, the Potency entry was “inactive”.
